Assay results published in paper PMC5540273 (PLoS ONE, 2017).

Columns and labels:
Settings in all cases: concentration: 1 μM,replicates: in singlicate; n = 1
ERK1 = test system: T1, ERK1
T1 construct: gene MAPK3

ERK2 = test system: T2, ERK2
T2 construct: gene MAPK1

ERK3 = test system: T3, ERK3
T3 construct: gene MAPK6

ERK4 = test system: T4, ERK4
T4 construct: gene MAPK4

ERK5 = test system: T5, ERK5
T5 construct: gene MAPK7

ERK8 = test system: T6, ERK8
T6 construct: gene MAPK15

ERN1 = test system: ERN1
FAK = test system: T7, FAK
T7 construct: gene PTK2

FER = test system: FER
FES = test system: FES
FGFR1 = test system: FGFR1
FGFR2 = test system: FGFR2
FGFR3 = test system: FGFR3
FGFR4 = test system: FGFR4
FGR = test system: FGR
FLT1 = test system: FLT1
FLT3-autoinhibited = test system: FLT3-autoinhibited
FLT3 = test system: FLT3
FLT4 = test system: FLT4
FRK = test system: FRK
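Further: KINOMEscan kinase panel screen.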

Compound	%Inh (ERK1) [%]	%Inh (ERK2) [%]	%Inh (ERK3) [%]	%Inh (ERK4) [%]	%Inh (ERK5) [%]	%Inh (ERK8) [%]	%Inh (ERN1) [%]	%Inh (FAK) [%]	%Inh (FER) [%]	%Inh (FES) [%]	%Inh (FGFR1) [%]	%Inh (FGFR2) [%]	%Inh (FGFR3) [%]	%Inh (FGFR4) [%]	%Inh (FGR) [%]	%Inh (FLT1) [%]	%Inh (FLT3-autoinhibited) [%]	%Inh (FLT3) [%]	%Inh (FLT4) [%]	%Inh (FRK) [%]
O=C(Nc1cccc(C(F)(F)F)c1)c1cccc(Oc2ccc3nccn3n2)c1	7	7	0	2	22	4	29	38	5	0	24	15	5	6	0	97.4	17	18	78	87
Cc1nnc(-c2ccc3occ(-c4ccc(S(C)=O)cc4)c3n2)o1 (centres unmarked)	0	19	0	0	0	0	0	0	0	15	0	0	0	0	25	0	0	0	0	0
C[C@@H](Oc1cc(-n2cnc3ccc(-c4ccncc4)cc32)sc1C(N)=O)c1ccccc1Cl [GSK483724]	5	0	0	0	0	55	3	0	39	4	11	6	29	15	27	35	6	53	37	14
COc1cc2c(Nc3ccc(NC(=O)c4ccccc4)cc3)ncnc2cc1OCCCN1CCOCC1 [GSK301329]	4	3	0	0	0	0	46	0	4	0	0	0	6	0	35	26	0	35	5	7
CC(=O)Nc1ccc(-c2cc3ncnc(SCC(=O)O)c3s2)cc1	0	9	0	0	0	27	10	1	0	14	27	15	0	0	21	5	33	39	0	0
CCNCC(Cc1ccccc1)NC(=O)c1cc(Br)c(-c2ccnc3[nH]ccc23)s1.Cl.Cl (centres unmarked) [GSK1383280]	19	0	4	32	0	3	12	2	0	0	88	81	61	68	22	54	9	69	49	17
Cl.c1ccc(Oc2ccc(Nc3ccnc4cc(-c5ccc(CN6CCNCC6)o5)ccc34)cc2)nc1 [GW567142]	0	0	0	30	0	0	0	9	4	0	0	0	0	0	74	8	41	90.4	6	7
CNC(=O)c1ccccc1Nc1nc(Nc2cccc(CS(C)(=O)=O)c2)ncc1C.O=CO [GSK1520489]	46	60	35	35	0	80	58	99.9	96	38	99.9	99.3	99.8	94.6	99.2	98.2	89	99.1	100	98.2
CS(=O)(=O)Nc1ccc(-c2ccnc3[nH]ccc23)cc1 [GSK993273]	0	0	0	13	0	0	25	0	16	0	29	20	4	8	16	56	10	74	28	0
CCN1CCN(CCCC(=O)Nc2n[nH]c3nc(-c4ccc(O)cc4)c(Br)cc23)CC1 [SB-731579]	0	0	0	0	87	56	0	0	0	0	0	0	0	0	0	0	0	61	0	0
